A selection: hits, their analogues and other compounds. The true share with any hit is near 4%.
DENV2 CPE = protects cells from dengue virus 2 cytopathic effect; AID 651640; 350,000 tested, 1.7% active; DENV2-infected cells, cytopathic effect rescue, plate reader; CPE inhibition, % at 9.99 µM; in the data active = CPE inhibition above about 20%, passing the limit was not always enough; inconclusive = no clear call, values can overlap the other calls; tested in BHK-21 cells;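 also: 0% = median of neutral control wells and 100% = median of positive control wells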
RAD52 anneal inh = blocks human RAD52 DNA annealing | P43351 | recombinant RAD52 DNA annealing, FRET fluorescence | inhibition, % at 18.7 µM | 360,000 tested, 0.46% active | AID 651710;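 active = every replicate showing at least 50% inhibition; inconclusive = mean inhibition at least 50% but not in every replicate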
Target sequence (P43351 whole entry, looked up): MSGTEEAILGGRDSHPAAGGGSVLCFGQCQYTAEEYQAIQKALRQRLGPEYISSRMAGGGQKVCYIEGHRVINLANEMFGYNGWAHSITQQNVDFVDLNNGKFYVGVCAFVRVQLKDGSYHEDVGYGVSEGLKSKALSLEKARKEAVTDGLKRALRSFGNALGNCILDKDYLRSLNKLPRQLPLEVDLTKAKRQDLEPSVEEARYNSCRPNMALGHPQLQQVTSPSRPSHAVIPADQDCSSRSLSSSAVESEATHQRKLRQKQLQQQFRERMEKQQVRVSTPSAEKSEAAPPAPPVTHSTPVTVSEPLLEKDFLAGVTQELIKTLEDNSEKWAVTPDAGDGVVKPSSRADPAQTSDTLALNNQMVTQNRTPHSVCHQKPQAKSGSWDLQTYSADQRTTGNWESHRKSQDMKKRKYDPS
MLL AF4-AF9 inh = MLL-AF4/AF9 protein interaction inhibition | P42568 | AlphaScreen, biotin-AF4 peptide binding to FLAG-AF9 | inhibition, % at 10 µM | 350,000 tested, 0.47% active | AID 651704;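 active = every replicate reaching a set inhibition limit, whatever the replicate mean, cut at about 25% in these data; inconclusive = mean inhibition reaches that limit but some replicates miss it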;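 also: 0% = plate neutral control median and 100% = total signal loss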
ERAP1 inh = blocks human ERAP1 aminopeptidase activity. Q9NZ08. recombinant ERAP1, Leu-AMC fluorescence, 60 min. inhibition, % at 10.7 µM. 340,000 tested, 0.15% active;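 active = mean replicate inhibition of at least 30%, or all replicates individually reaching that 30% level; inactive = mean below 30% and not every replicate reaching it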;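 also: 0% = neutral control wells and 100% = L-leucinethiol positive control wells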
FGF22 binding = FGF22 (human) thermal shift binding; Q9HCT0; recombinant FGF22 thermal shift, SYPRO orange fluorescence; percent of sucrose octasulfate shift, DMSO zero; activity (Tm shift, normalised), % at 9.99 µM; 340,000 tested, 1.5% active; AID 651658;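 active = mean Tm shift, scaled 0 neutral to 100 positive control, at about 1.3% or above, every replicate too, limit read from the data; inconclusive = no clear call, values can overlap the other calls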
Target sequence (Q9HCT0 whole entry, looked up): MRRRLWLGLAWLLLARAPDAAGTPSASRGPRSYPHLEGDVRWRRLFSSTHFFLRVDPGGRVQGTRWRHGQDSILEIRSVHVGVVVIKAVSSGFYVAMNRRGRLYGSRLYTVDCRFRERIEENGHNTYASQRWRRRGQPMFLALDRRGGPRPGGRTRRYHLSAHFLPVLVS
An asterisk follows results filed as active; ? = inconclusive; / = no result shown; ! = not confirmed by another sample.

SMILES | DENV2 CPE | RAD52 anneal inh | MLL AF4-AF9 inh | ERAP1 inh | FGF22 binding
O=S(=O)(N[C@H]1CC[C@H](CCn2cc(C3(O)CCCC3)nn2)O[C@H]1CO)c1ccc(F)cc1 | 0.3 | -8.3 | 0.9 | 0.3 | 0.1
Nc1nc2ccc([N+](=O)[O-])cc2[nH]1 | -1.7 | -9.5 | -1.1 | -1.3 | -0.2
C[C@H]1CC[C@@]2(O[C@@H](CCO)C[C@H](O)[C@H]2O)O1 | 8.8 | -4.1 | -2.4 | / | -0.1
CN1[C@@H]2Cn3c(ccc(C4=CCCC4)c3=O)[C@H]1[C@@H](C(=O)N1CCCCC1)[C@@H]2CO | 110.3* | -19.3 | -1.9 | 1.3 | -0.1
CN1CCN(C(=O)C[C@@H]2CC[C@H]3[C@@H](COC[C@@H](O)CN3Cc3ccc4c(c3)OCO4)O2)CC1 | -0.3 | -2.3 | -2.0 | 2.3 | -0.1
COCc1cn([C@@H]2C[C@@H]3O[C@@H](CO)CC[C@@H]3O[C@@H]2CCc2ccc(-c3ccc(OC)cc3)cc2)nn1 | -7.7 | -2.2 | 4.7 | 0.4 | -0.2
C[C@H](CO)N1C[C@H](C)[C@H](CN(C)C(=O)C2CCCCC2)OCCCC[C@H](C)Oc2ccc(NC(=O)C3CCCCC3)cc2C1=O | 19.5 | 12.1 | -0.1 | 2.5 | -0.1
C/C(=N\NC(=O)c1ccc(CSc2nncn2C)cc1)c1ccc(Cl)cc1 | 3.9 | -17.7 | -1.3 | -0.9 | -0.2
O=C(c1cccnc1)N1CC(=O)N2[C@H](C1)[C@H](c1ccc(-c3ccc(F)cc3)cc1)[C@@H]2CO | -5.5 | -3.9 | 31.2* | -2.1 | /
CN(C)Cc1ccccc1CNC(=O)c1ccc(Cl)c(S(=O)(=O)NC2CC2)c1 | -4.6 | -1.2 | -0.3 | -2.1 | 43.3*
COc1ccc2c3c(n(C)c2c1)[C@H](CO)N(C(=O)Nc1ccc(F)cc1)CC31CCN(Cc2ccccc2F)CC1 | -5.7 | 54.5* | 8.0 | 5.8 | 0.1
CCN(CC)C(=O)c1sc(NC(=O)C(C)C)c(C#N)c1C | -4.6 | -9.7 | -2.4 | -1.0 | 43.8*
O=C(C[C@H]1C=C[C@H](NC(=O)CCN2CCCCC2)[C@@H](CO)O1)Nc1ccccc1 | -0.4 | -7.0 | -3.8 | -0.3 | /
Cc1nn(CC(=O)NC2CCS(=O)(=O)C2)c(C)c1S(=O)(=O)N(C)C (stereo not drawn) | -2.8 | -8.2 | -0.5 | -1.9 | -0.3
CCCNC(=O)N1CC2(CN(Cc3cccc(OC)c3)C2)c2c([nH]c3cc(OC)ccc23)[C@@H]1CO | ? | 2.9 | 31.9* | 8.2 | 0.0
CCCc1cc(C(=O)OC)c(NC(=O)CCC(=O)O)s1 | 5.1 | -3.6 | -3.3 | -1.9 | 43.2*
O=C(CSc1nccc(=O)[nH]1)N1CCOCC1 | 115.2* | -17.8 | -1.3 | 2.9 | -0.2
COc1ccc2c3c([nH]c2c1)[C@@H](CO)N(C(=O)Nc1ccc(F)cc1)CC31CCN(CC2CC2)CC1 | 55.8* | 11.2 | 3.4 | 1.8 | -0.1
O=C(O)CN1CCN(CC(=O)O)CCN(CC(=O)O)CCN(CC(=O)O)CC1 | -4.4 | -14.3 | -2.3 | 8.7 | -0.3
CN(C(=O)c1ccc(NC(=O)Cc2cccc(NC(=O)C3CCN(C(=O)C4CC4)CC3)c2)cc1)C1CC1 | 34.0* | -1.9 | 0.3 | -3.7 | -0.1
COc1cccc(-c2cn(CC[C@@H]3CC[C@@H](NS(=O)(=O)Cc4ccccc4)[C@H](CO)O3)nn2)c1 | -0.6 | -21.9 | 1.9 | -6.0 | -0.3
CCn1c(CNC(=O)c2ccco2)nnc1SCC(=O)c1ccc(F)cc1 | 2.6 | -13.9 | -0.6 | -2.4 | -0.1
CC1(c2nnc(-c3ccc(F)cc3)o2)CC(c2cccnc2)=NO1 (stereo not drawn) | 6.0 | -5.2 | -3.4 | 0.8 | 0.0
O=C(Nc1cc(F)ccc1F)N1CCCCN2[C@@H](CO)[C@@H](c3ccc(C4=CCCCC4)cc3)[C@@H]2C1 | -24.6 | 54.4* | 15.6 | 0.0 | -0.4
C[C@@H]1CN([C@@H](C)CO)C(=O)c2cc(NC(=O)Nc3ccc4c(c3)OCO4)ccc2O[C@@H](C)CCCCO[C@H]1CN(C)C(=O)C1CCCCC1 | 77.0* | -1.5 | -0.3 | 1.2 | 0.3
SMILES | DENV2 CPE | RAD52 anneal inh | MLL AF4-AF9 inh | ERAP1 inh | FGF22 binding
O=C1CNC(=O)/C(=C\c2ccc(F)cc2)N1 | -1.4 | -3.6 | -0.5 | 3.0 | 0.0
C[C@H]1CCCCO[C@@H](CN(C)C(=O)CCCN(C)C)[C@@H](C)CN([C@@H](C)CO)C(=O)c2cc(NS(=O)(=O)c3ccc(Cl)cc3)ccc2O1 | 0.4 | 53.5* | 6.0 | -3.9 | -0.1
CC1(C)OC(=O)C2=C(C[C@@H](C3CCCC3)O[C@H]2CCc2cccc(Cl)c2)O1 | 8.1 | -5.5 | -4.9 | -4.1 | 0.6
On1nnc2ccc(C(F)(F)F)cc21 | 9.1 | -5.2 | -7.6 | -1.5 | 43.5*
CC(C)NC(=O)N(C)C[C@H]1Oc2ncc(C#CC3CCCC3)cc2C(=O)N([C@H](C)CO)C[C@@H]1C | 0.6 | 3.5 | -3.0 | 0.6 | -0.1
CCN(CC)C(=O)c1sc(NC(=O)c2c(OC)cccc2OC)c(C#N)c1C | 0.0 | -9.5 | -0.2 | 4.7 | 0.4
COc1ccc(C#Cc2cnc3c(c2)C(=O)N([C@H](C)CO)C[C@H](C)[C@@H](CN(C)C(=O)CC2CC2)O3)cc1 | 6.3 | -7.0 | -10.4 | 0.2 | -0.3
S=C(Nc1ccc(Nc2ccccc2)cc1)N1CCN(c2ncccn2)CC1 | 0.7 | -7.5 | -0.1 | -4.2 | 43.4*
O=C(Nc1ccc(Cl)cc1)N[C@H]1CC[C@@H](CCNC(=O)c2cc(Cl)cc(Cl)c2)O[C@H]1CO | 2.7 | -15.0 | 0.4 | -5.3 | /
Fc1ccc(N=C2NN=C(c3cc(F)ccc3F)CS2)cc1 | -16.8 | -15.0 | -46.1 | 0.9 | 0.2
Cc1cc(C(=O)Nc2ccc3c(c2)C(=O)N(C)[C@@H]2CC[C@@H](CC(=O)NC4CCCC4)O[C@H]2CO3)no1 | -0.8 | -3.4 | -0.1 | 1.7 | -0.1
C[C@@H]1CN([C@@H](C)CO)C(=O)Cc2cc(NC(=O)CCCN(C)C)ccc2O[C@H]1CN(C)Cc1ccc(-c2ccccc2)cc1 | -1.4 | 76.7*! | 15.0 | 2.0 | 0.2
CO[C@H]1CN(C)C(=O)c2cc(NC(=O)NC(C)C)ccc2OC[C@@H](C)N(Cc2ccccn2)C[C@H]1C | -3.0 | -0.3 | 0.2 | -3.1 | 0.0
Nc1ccc(N2C(=O)c3ccccc3C2=O)c(Cl)c1 | 38.5* | -7.4 | 0.4 | 1.5 | -0.3
COc1ccc2c3c(n(C)c2c1)[C@@H](CO)N(CC1CC1)CC31CN(C(=O)CC2CC2)C1 | 20.8* | -9.5 | -1.1 | -3.7 | 0.1
COc1ccc(CC(=O)NC(C)c2nnc(SCC(=O)Nc3ccccc3)n2C)cc1 (stereo not drawn) | -5.3 | -21.4 | 1.3 | -2.7 | 0.2
Cc1ccc(S(=O)(=O)N[C@@H]2CC[C@@H](CCNC(=O)C3CC3)O[C@H]2CO)cc1 | -3.8 | 1.8 | -2.8 | -2.8 | -0.1
CCOc1ccc(NC(=O)c2nn(C)c(C(=O)Nc3ccc(OCC)cc3)c2[N+](=O)[O-])cc1 | 34.3* | -7.5 | -2.5 | -1.0 | 0.1
CC=Cc1ccc2n(c1=O)C[C@H]1[C@H](CO)[C@@H](C(=O)N3CCc4ccccc4C3)[C@@H]2N1Cc1ccncc1 (mixture of isomers) | -8.3 | -10.9 | 2.6 | -2.2 | 0.4
C[C@@H]1CCCCO[C@H](CN(C)S(C)(=O)=O)[C@@H](C)CN([C@H](C)CO)C(=O)c2cc(NC(=O)CCC(F)(F)F)ccc2O1 | 115.9* | 13.9 | -8.2 | -1.7 | 0.7
